This note sets out measurements from PubChem BioAssay.

Values without a mark were called inactive. The source made the active and inactive calls. Unless noted, no stated cut-off is given here; in the data, active means inhibition above about 28%; inactive means the rest.

Tested on in the first assay: not listed separately
In words: StAR promoter reporter inhibitors, counter-screen for LRH-1 inverse agonist project, cell-based, luminescence, high throughput (AID 651611). The note with it: StAR promoter luciferase reporter counterscreen, at 3.6 µM, hits give high values.
A word on the inhibition: it is the relative decrease from the control value, in per cent. For the compound `Cc1cc(C)c(C#N)c(Sc2nc(C)c([N+](=O)[O-])c(C)c2C#N)n1`, the inhibition was 3.51%.

Consider `O=C1C=CC2(C=C1)O[C@H](Cc1ccccc1)[C@@H](Cc1ccccc1)O2`, for which the inhibition is 37% (active).

For `O=C(CCCc1ccccc1)c1ccc2c(c1)OCCO2`, the inhibition is 62.5% (active).

As to `O=C(Nc1ccc(Cl)cc1)/C(=C/c1cccc(O)c1)c1nc2ccccc2s1`, the inhibition is 52% (active).

In the case of `C=CC(=O)N1C/C(=C/c2ccccc2)C(=O)/C(=C\c2ccccc2)C1`, the inhibition was -2.93%.

Regarding `CC1CCC/C=C/C(=O)c2c(O)cc(O)cc2CC(=O)O1` (stereo not given), the inhibition was 8.63%.

In the case of `CCOc1ccc(-c2cc(CCCC(=O)Nc3cccc(OC)c3)no2)cc1`, the inhibition is 40.6% (active).

For `C#CCN(C[C@@H]1[C@@H](OC(=O)Nc2cccs2)[C@@H](OC(=O)Nc2cccs2)Cn2c(=O)ccc(=O)n21)S(=O)(=O)c1ccc(C)cc1`, the inhibition is 32% (active).

Turning to `Cc1cc(C)n2c(Nc3ccc4c(c3)OCCO4)c(-c3cc4ccccc4o3)nc2n1`, the inhibition is -27.7%.

Take `O=C(CCl)Nc1cc2[nH]c(=O)[nH]c2cc1Br`: the inhibition is 71.3% (active).

As to `COc1cccc(C2=CC(=O)CC(C)(C)C2)n1`, the inhibition was 9.54%.

For the compound `COc1ccc(OC)c(N(CCN2C(=O)c3ccccc3C2=O)C(=O)CCl)c1`, the inhibition was 10.9%.

Consider `O=C1/C(=C\c2ccccc2)CN(C(=O)CCN2CCCCC2)C/C1=C/c1ccccc1`, for which the inhibition was 56.7% (active).

Consider `N#CC(=C1C=CC(=NO)C(Cl)=C1)c1ccccc1`, for which the inhibition is 26%.

On to `CCC(C(=O)NCc1ccccc1)n1c(CSCCOc2ccccc2)nc2ccccc21` (stereo not given), for which the inhibition was 21.1%.

With `COc1ccc(/C=C/c2nc3ccccc3c(=O)o2)cc1`, the inhibition is 38.6% (active).

With `Cc1nnsc1C(=O)NC1CCCc2c1cnn2-c1ccc(C(C)(C)C)cc1` (stereo not given), the inhibition is 29.2% (active).

Consider `Cc1scc(C(=O)N/N=C/c2ccc([N+](=O)[O-])o2)c1C`, for which the inhibition was 42.8% (active).

For the compound `O=C(CCl)N1CCN(S(=O)(=O)Cc2ccccc2)CC1`, the inhibition is 25.3%.

With `Cc1ccc(C(=O)Sc2cccccc2=O)cc1`, the inhibition was 98.1% (active).

As to `COc1ccc(CCNc2ncnc3sc(C)cc23)cc1OC`, the inhibition is 35.5% (active).

On to `CC(=O)c1c(C)[nH]c(C(=O)COc2cc(C)ccc2C(C)C)c1C`, for which the inhibition is 21.1%.

With `COc1ccc(-c2noc(CCCC(=O)NC3CCCC3)n2)cc1`, the inhibition is 15.1%.

On to `CC1C/C(=C/c2ccncc2)C(=O)/C(=C/c2ccncc2)C1` (stereo not given), for which the inhibition was 17.3%.

As to `C=CC(=O)N1C/C(=C/c2ccc(Cl)cc2)C(=O)/C(=C\c2ccc(Cl)cc2)C1`, the inhibition was 17.8%.

With `CCN(Cc1ccc(OC)c(F)c1)C(=O)CCl`, the inhibition was 31.7% (active).

Consider `O=C(CSc1ncccc1C(=O)O)Nc1ccc2c(c1)OCCO2`, for which the inhibition was 4.26%.

With `O=C(NCCOc1cccnc1)c1ccc(OC2CCN(Cc3ccccn3)CC2)cc1`, the inhibition was 90.8% (active).

Turning to `Brc1ccc2ncnc(NCc3ccccc3)c2c1`, the inhibition is 30.5% (active).

With `CN(C)CCC(=O)N1C/C(=C/c2ccccc2)C(=O)/C(=C\c2ccccc2)C1`, the inhibition was 61.4% (active).

With `CC(=O)NC(c1cccc([N+](=O)[O-])c1)c1ccc2cccnc2c1O` (stereo not given), the inhibition is 85.6% (active).

On to `COc1ccc(-c2cc(-c3nc4ccccn4c3NCc3ccccc3)ccc2OC)cc1`, for which the inhibition was 95.2% (active).

As for `COc1ccc(C)cc1NS(=O)(=O)c1ccc(-c2cnc(C3CC3)o2)cc1`, the inhibition is 41.5% (active).

Consider `Cn1cnc([N+](=O)[O-])c1Oc1ccc2ccccc2c1`, for which the inhibition was 38.9% (active).

Consider `CC(C)(C)c1ccc(Oc2ccc(NC(=O)C3CC=CCC3C(=O)O)cc2)cc1` (stereo not given), for which the inhibition is 1.67%.

On to `COc1ccc(NC(=O)/C(Cl)=C(/Cl)S(=O)Cc2ccccc2)cn1` (stereo not given), for which the inhibition was 56.1% (active).

For the compound `O=C(NCCc1c[nH]c2ccccc12)c1ccc([N+](=O)[O-])o1`, the inhibition is 15.7%.

With `CCCCCc1c(CC)ncn1CCc1ccccc1OC`, the inhibition is -2.24%.

In the case of `CC(C)(C)C(=O)Nc1cc2nn(-c3ccccc3)nc2cc1Cl`, the inhibition is 48.3% (active).

As to `Cc1ccc(NC(=O)C2=C(c3ccccc3)S(=O)(=O)CCS2(=O)=O)cc1`, the inhibition was 11%.

In the next assay the target is Nuclear receptor subfamily 5 group A member 2 (Homo sapiens) (UniProt O00482). In words: NR5A2 activity suppression in reporter cells – cell-based, luminescence, confirmation (AID 651613; in the data active means inhibition above about 42%;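 further: HEK293T cells co-transfected with LRH-1 and StAR promoter luciferase reporter; 0% = vehicle wells and 100% = parental cells lacking receptor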). The conditions noted are these: cell-based LRH-1 luciferase reporter, inverse agonism; at 3.6 µM; hits give high values.
Sequence of Nuclear receptor subfamily 5 group A member 2 (Homo sapiens) (O00482 whole entry, looked up): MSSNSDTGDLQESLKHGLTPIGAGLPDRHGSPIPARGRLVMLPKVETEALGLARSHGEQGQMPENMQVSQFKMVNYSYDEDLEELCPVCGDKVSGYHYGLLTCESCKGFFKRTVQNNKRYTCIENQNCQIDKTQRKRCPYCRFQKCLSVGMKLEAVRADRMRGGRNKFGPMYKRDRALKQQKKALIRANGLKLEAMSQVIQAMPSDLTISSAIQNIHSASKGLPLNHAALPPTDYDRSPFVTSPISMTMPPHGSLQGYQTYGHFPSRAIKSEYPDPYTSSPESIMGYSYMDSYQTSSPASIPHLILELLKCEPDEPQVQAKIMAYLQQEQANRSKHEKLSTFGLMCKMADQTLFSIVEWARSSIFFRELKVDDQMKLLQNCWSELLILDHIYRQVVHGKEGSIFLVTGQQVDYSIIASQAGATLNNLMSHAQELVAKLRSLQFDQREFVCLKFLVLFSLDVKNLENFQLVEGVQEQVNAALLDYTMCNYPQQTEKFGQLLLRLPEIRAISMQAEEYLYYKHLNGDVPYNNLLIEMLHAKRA
Consider `Cc1cc(C)c(C#N)c(Sc2nc(C)c([N+](=O)[O-])c(C)c2C#N)n1`, for which the inhibition is 10.9%.

As to `O=C1C=CC2(C=C1)O[C@H](Cc1ccccc1)[C@@H](Cc1ccccc1)O2`, the inhibition was 83.4% (active).

As for `O=C(CCCc1ccccc1)c1ccc2c(c1)OCCO2`, the inhibition was 7.99%.

Take `O=C(Nc1ccc(Cl)cc1)/C(=C/c1cccc(O)c1)c1nc2ccccc2s1`: the inhibition is 78.1% (active).

`C=CC(=O)N1C/C(=C/c2ccccc2)C(=O)/C(=C\c2ccccc2)C1`: the inhibition was 71.8% (active).

In the case of `CC1CCC/C=C/C(=O)c2c(O)cc(O)cc2CC(=O)O1` (stereo not given), the inhibition was 35.8%.

Regarding `CCOc1ccc(-c2cc(CCCC(=O)Nc3cccc(OC)c3)no2)cc1`, the inhibition was 40.9%.

With `C#CCN(C[C@@H]1[C@@H](OC(=O)Nc2cccs2)[C@@H](OC(=O)Nc2cccs2)Cn2c(=O)ccc(=O)n21)S(=O)(=O)c1ccc(C)cc1`, the inhibition was 54.4% (active).

For the compound `Cc1cc(C)n2c(Nc3ccc4c(c3)OCCO4)c(-c3cc4ccccc4o3)nc2n1`, the inhibition was -26.8%.

As to `O=C(CCl)Nc1cc2[nH]c(=O)[nH]c2cc1Br`, the inhibition was 78.6% (active).

For `COc1cccc(C2=CC(=O)CC(C)(C)C2)n1`, the inhibition is 61.3% (active).

Consider `COc1ccc(OC)c(N(CCN2C(=O)c3ccccc3C2=O)C(=O)CCl)c1`, for which the inhibition is 30.5%.

As for `O=C1/C(=C\c2ccccc2)CN(C(=O)CCN2CCCCC2)C/C1=C/c1ccccc1`, the inhibition was 84.7% (active).

In the case of `N#CC(=C1C=CC(=NO)C(Cl)=C1)c1ccccc1`, the inhibition is 41.8% (active).

With `CCC(C(=O)NCc1ccccc1)n1c(CSCCOc2ccccc2)nc2ccccc21` (stereo not given), the inhibition is 21.6%.

For `COc1ccc(/C=C/c2nc3ccccc3c(=O)o2)cc1`, the inhibition is -49.3%.

Regarding `Cc1nnsc1C(=O)NC1CCCc2c1cnn2-c1ccc(C(C)(C)C)cc1` (stereo not given), the inhibition is 50.7% (active).

Regarding `Cc1scc(C(=O)N/N=C/c2ccc([N+](=O)[O-])o2)c1C`, the inhibition was 76.3% (active).

In the case of `O=C(CCl)N1CCN(S(=O)(=O)Cc2ccccc2)CC1`, the inhibition is 52.9% (active).

With `Cc1ccc(C(=O)Sc2cccccc2=O)cc1`, the inhibition is 107% (active).

Turning to `COc1ccc(CCNc2ncnc3sc(C)cc23)cc1OC`, the inhibition is 90.1% (active).

With `CC(=O)c1c(C)[nH]c(C(=O)COc2cc(C)ccc2C(C)C)c1C`, the inhibition is 53.5% (active).

As for `COc1ccc(-c2noc(CCCC(=O)NC3CCCC3)n2)cc1`, the inhibition is 59.7% (active).

Take `CC1C/C(=C/c2ccncc2)C(=O)/C(=C/c2ccncc2)C1` (stereo not given): the inhibition is 73.6% (active).

`C=CC(=O)N1C/C(=C/c2ccc(Cl)cc2)C(=O)/C(=C\c2ccc(Cl)cc2)C1`: the inhibition is 84.7% (active).

For `CCN(Cc1ccc(OC)c(F)c1)C(=O)CCl`, the inhibition was 78.7% (active).

Turning to `O=C(CSc1ncccc1C(=O)O)Nc1ccc2c(c1)OCCO2`, the inhibition is 11.1%.

On to `O=C(NCCOc1cccnc1)c1ccc(OC2CCN(Cc3ccccn3)CC2)cc1`, for which the inhibition is 105% (active).

In the case of `Brc1ccc2ncnc(NCc3ccccc3)c2c1`, the inhibition was 72.4% (active).

Regarding `CN(C)CCC(=O)N1C/C(=C/c2ccccc2)C(=O)/C(=C\c2ccccc2)C1`, the inhibition was 84% (active).

Consider `CC(=O)NC(c1cccc([N+](=O)[O-])c1)c1ccc2cccnc2c1O` (stereo not given), for which the inhibition is 100% (active).

Take `COc1ccc(-c2cc(-c3nc4ccccn4c3NCc3ccccc3)ccc2OC)cc1`: the inhibition is 109% (active).

Regarding `COc1ccc(C)cc1NS(=O)(=O)c1ccc(-c2cnc(C3CC3)o2)cc1`, the inhibition was 41.9% (active).

For the compound `Cn1cnc([N+](=O)[O-])c1Oc1ccc2ccccc2c1`, the inhibition was 55.3% (active).

Regarding `CC(C)(C)c1ccc(Oc2ccc(NC(=O)C3CC=CCC3C(=O)O)cc2)cc1` (stereo not given), the inhibition is 6.39%.

Turning to `COc1ccc(NC(=O)/C(Cl)=C(/Cl)S(=O)Cc2ccccc2)cn1` (stereo not given), the inhibition was 87.8% (active).

With `O=C(NCCc1c[nH]c2ccccc12)c1ccc([N+](=O)[O-])o1`, the inhibition was 62.6% (active).

As for `CCCCCc1c(CC)ncn1CCc1ccccc1OC`, the inhibition was 23.2%.

Turning to `CC(C)(C)C(=O)Nc1cc2nn(-c3ccccc3)nc2cc1Cl`, the inhibition was 19.3%.

As for `Cc1ccc(NC(=O)C2=C(c3ccccc3)S(=O)(=O)CCS2(=O)=O)cc1`, the inhibition is -4.23%.
